The values that follow come from PubChem BioAssay (NCI).

The structures appear in SMILES notation. This is part of a sample that, as a whole, favours compounds with a hit. Of some 83,000 tested, about 20% had one in any assay.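 Cells were grown in 96-well plates and exposed to the test compound at a single concentration for 48 hours; results are reported as percent growth, with values below 10 considered active.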 Unmarked numbers belong to inactive results. Calls of active or inactive are those of the source.

This test concerns HL-60(TB) leukemia. Put plainly: NCI-60 one-dose screen, 48 h (100 = growth as untreated, 0 = no growth, -100 = all killed). Particulars: 10 µM unless noted.
For `CCOC(=O)c1c2c(n3ccccc13)C(=O)c1ncccc1C2=O`, the growth is -28.8% (active). With `CCCCCCCCCCC1OC(C)CC(C)O1` (stereo not given) the figure was 92.9%; with `O=c1oc2c(cc1-c1ccccc1)c[n+]([O-])c1ccccc21`, 97.7%; with `COC1=CC(c2ccc[nH]2)=N/C1=C\c1[nH]c(C)c(C(=O)OC(C)C)c1C`, 2.29% (active). With `CS(=O)(=O)c1ccc(/C=C\C(=O)O)cc1` the figure was 122%; with `Nc1cccc2cccc(O)c12`, 82.9%; with `COc1ccc(-c2csc(NC(=O)CN3CCN(CCO)CC3)n2)cc1NS(=O)(=O)c1cccc2c(N(C)C)cccc12`, 93.8%. Take `CCCCNP1(NCCCC)=NP(NCCCC)(NCCCC)=NP(NCCCC)(NCCCC)=NP(NCCCC)(NCCCC)=N1`: the growth is -59.3% (active). With `COc1cc(Cl)cc(-c2nn(-c3cccc(NC(=O)Nc4ccc(Cl)c(C(F)(F)F)c4)c3)cc2-c2ccncc2)c1` the figure was -9.59% (active); with `N#CC1=C(N)Oc2c(ccc3ccccc23)C1c1cccs1` (stereo not given), -29.6% (active); with `COc1ccc(/C(=C\c2ccc3c(c2)OCO3)C(=O)Nc2nc3ccccc3s2)cc1OC`, 92%. Consider `C=CCC(=O)N[C@H](/C=C/C(=O)O)Cc1ccc(-c2cc(Cl)cc(Cl)c2)cc1`, for which the growth was 101%.

As for `c1ccc(-c2nc(Nc3nccnn3)c3ccccc3n2)cc1`, the growth was 99.4%. With `O=C1c2cc3c(cc2-c2c1c1ccc(Cl)cc1c(=O)n2CCCn1ccnc1)OCO3` the figure was -29.1% (active). To `COc1ccc(NC(=O)CSc2nnc(-c3cc(-c4ccccc4)nc4ccccc34)n2-c2ccccc2)cc1` belongs 105%. To `C#CCNCCN1C(=O)c2ccc3c4c(ccc(c24)C1=O)C(=O)N(CCNCC#C)C3=O` belongs -18.4% (active). Regarding `COc1ccc2c(c1)C(=O)/C(=C/c1ccc(OCC(=O)Nc3nccs3)cc1)O2`, the growth is -84.2% (active).

As for `Cn1ncc2c(=O)nc3c(-c4ccccc4)n[nH]n3c21`, the growth was 107%. Regarding `Cc1nc(Nc2cccc(NC(=O)Nc3ccc(Cl)cc3)c2)c2ccccc2n1`, the growth is 78.6%.

With `COC(=O)c1c2c(c(C)[n+]([O-])c1C)C(=O)C(NCc1ccc(F)c(F)c1)=CC2=O`, the growth was -23.6% (active).

Consider `Cc1c2ccccc2nc2cc3c(cc12)[C@H]1CC[C@]2(C)C(=O)CC[C@H]2[C@@H]1CC3`, for which the growth is 97.1%. Regarding `CCc1c2c(nc3ccc(OCc4ccc(B5OC(C)(C)C(C)(C)O5)cc4)cc13)-c1cc3c(c(=O)n1C2)COC(=O)[C@]3(O)CC`, the growth is -1.71% (active). For the compound `C=C1C(=O)O[C@H]2[C@H]1CC/C(CNC(=O)c1c[nH]c3ccc(F)cc13)=C\CC[C@@]1(C)O[C@@H]21`, the growth was -35% (active). With `NS(=O)(=O)c1ccc(CCn2c(SCC(=O)N/N=C/c3cc4ccccc4[nH]3)nc3ccccc3c2=O)cc1` the figure was 35.2%. `COC(=O)c1ccc(NC(N)=NCCC(C)(C)c2ccc(C(F)(F)F)cc2)nc1`: the growth was -41.4% (active).

In the case of `C=C(C)[C@@H]1CC[C@]2(C(=O)Nc3ccccn3)CC[C@]3(C)[C@H](CC[C@@H]4[C@@]5(C)CCCNC(C)(C)[C@@H]5CC[C@]43C)[C@@H]12`, the growth was -38.1% (active).

For `CNCCCNc1nc2ccccc2c2c(=O)c3cc(F)ccc3sc12`, the growth was -5.1% (active). With `O=C(NNC(=O)N1c2ccccc2C=Cc2ccccc21)c1ccc2ccccc2c1` the figure was 90%; with `CCOc1ccc(Nc2ccnc3cc(Cl)ccc23)cc1`, -25.6% (active). With `CN(C)CCCCNc1ccc(NCCCCN(C)C)c2c1C(=O)c1c(O)ccc(O)c1C2=O` the figure was 24.6%; with `O=C(N/N=C\c1cc(Cl)ccc1[N+](=O)[O-])c1ccco1`, 107%. To `COc1ccc(OC)c(/C=C2\CCc3ccccc3C2=O)c1` belongs 16.9%; to `C=C1C(=O)O[C@H]2[C@H]1CC/C(CNC(=O)c1cc3ccccc3[nH]1)=C\CC[C@@]1(C)O[C@@H]21`, -41.5% (active). In the case of `CCCCCCCCC(=O)OCCCC(CCC(CCC1CCCO1)OC(=O)CCCCCCCC)OC(=O)CCCCCCCC` (stereo not given), the growth is 89%. With `CCN(CC)c1ccc(C(=C2C=CC(=[N+](CC)Cc3cccc(S(=O)(=O)O)c3)C=C2)c2ccc(N(CC)Cc3cccc(S(=O)(=O)O)c3)cc2)cc1` the figure was -22.2% (active). With `COC(=O)[C@@H](Cc1c[nH]c2ccccc12)NC(=O)[C@H](Cc1ccccc1)NCc1ccncc1` the figure was 80.6%; with `CC(=O)CCC(=O)OCc1cc(=O)c(O)co1`, 95%; with `O=c1[nH]nc(-c2ccc(Cl)cc2)cc1Cc1cccc([N+](=O)[O-])c1`, 109%. Regarding `O=C1c2cc3c(cc2-c2c1c1ccc(F)cc1c(=O)n2C[C@H](O)[C@H](O)[C@H](O)CO)OCO3`, the growth is -14.8% (active). For `NC(CCC(=O)NC(CS)C(=O)NCC(=O)O)C(=O)O` (stereo not given), the growth is 73.1%.
